The list is not random: actives were taken first. Their share in the collection is about 12%.
HP1b binding inh: HTS for Inhibitors of HP1-beta Chromodomain Interactions with Methylated Histone Tails | Chromobox protein homolog 1 (Homo sapiens), P83916 | AlphaScreen HP1-beta / biotin-H3K9me3 peptide binding | Potency, µM (top dose mostly 114 µM), for inactives: at the highest dose activity change, negative = inhibition, usual class: inhibitors | 390,000 tested, 0.56% active; note: nearly all actives have a fitted effect of over 70% in size
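Compound inhibition of the preformed complex between 50 nM HP1-beta and 50 nM biotinylated H3K9me3 peptide was read by AlphaScreen. Buffer was PBS pH 7.4 with 0.01% Tween-20. Incubations ran 30 min at room temperature, with 10 ug/mL donor/acceptor beads.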
G9a inh: qHTS Assay for Inhibitors of Histone Lysine Methyltransferase G9a. Potency, µM (highest dose often 102 µM), without a hit: top-dose activity, negative = inhibition, actives largely listed as inhibitors. G9a H3K9 monomethylation, AlphaScreen, 2 h. 350,000 tested, 8.8% active. Histone-lysine N-methyltransferase EHMT2 (Homo sapiens), Q96KQ7; note: % is set by controls: 0 for no effect and ±100 for the full control effect; nearly all actives have a fitted effect of over 75% in size
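Compounds were preincubated with 20 nM G9a for 15 min, after which biotinylated H3K9 peptide (500 nM) and SAM (20 uM) started a 2 h room-temperature reaction. Monomethylated product was quantified by antibody-based AlphaScreen chemiluminescence.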
BAZ2B block: qHTS Assay for Inhibitors of BAZ2B; Bromodomain adjacent to zinc finger domain protein 2B (Homo sapiens), Q9UIF8; 360,000 tested, 4.4% active; AlphaScreen BAZ2B-H3K14Ac peptide displacement; Potency, µM (highest dose often 114 µM), without a hit: at the highest dose activity change, negative = inhibition, hits mostly inhibitors; note: % is set by controls: 0 for no effect and ±100 for the full control effect; nearly all actives have a fitted effect of over 60% in size
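In this displacement format the biotinylated H3(5-23) peptide acetylated at Lys14 serves as ligand at 50 nM, with BAZ2B at 50 nM in PBS pH 7.4 containing 0.01% Tween-20. Donor and acceptor beads are 10 ug/mL final.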
Sfp inh: qHTS Assay for Inhibitors of Bacillus subtilis Sfp phosphopantetheinyl transferase (PPTase) | 310,000 tested, 3.5% active | 4'-phosphopantetheinyl transferase ffp (Bacillus subtilis), Q9F4F7 | Potency, µM, without a hit: largest response in the series, negative = inhibition, hits mostly inhibitors | Biochemical Sfp PPTase activity, qHTS;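 note: the enzyme is Sfp with the accession as filed and its product quenches rhodamine fluorescence; 0% = enzyme reaction without inhibitor and -100% = no enzyme wells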
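Fluorescence-quenching assay: 15 nM Sfp-PPTase preincubated 15 min at room temperature with compound, then 5 uM rhodamine-CoA and 12.5 uM BHQ-2-labelled YbbR peptide added. Fluorescence (ex 525/em 598 nm) read at start and after 30 min; difference gives rate.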
JMJD2A Tudor: qHTS Assay for Inhibitors of JMJD2A-Tudor Domain. AID 504339, 2011. AlphaScreen JMJD2A-Tudor / H3K4me3 peptide binding. Potency, µM (series often up to 114 µM), without a hit: at the top dose activity change, negative = inhibition, usual class: inhibitors. Lysine-specific demethylase 4A (Homo sapiens), O75164. 390,000 tested, 4.4% active; note: % is set by controls: 0 for no effect and ±100 for the full control effect; nearly all actives have a fitted effect of over 50% in size
Target sequence (O75164 whole entry, looked up, the tested form may be a part): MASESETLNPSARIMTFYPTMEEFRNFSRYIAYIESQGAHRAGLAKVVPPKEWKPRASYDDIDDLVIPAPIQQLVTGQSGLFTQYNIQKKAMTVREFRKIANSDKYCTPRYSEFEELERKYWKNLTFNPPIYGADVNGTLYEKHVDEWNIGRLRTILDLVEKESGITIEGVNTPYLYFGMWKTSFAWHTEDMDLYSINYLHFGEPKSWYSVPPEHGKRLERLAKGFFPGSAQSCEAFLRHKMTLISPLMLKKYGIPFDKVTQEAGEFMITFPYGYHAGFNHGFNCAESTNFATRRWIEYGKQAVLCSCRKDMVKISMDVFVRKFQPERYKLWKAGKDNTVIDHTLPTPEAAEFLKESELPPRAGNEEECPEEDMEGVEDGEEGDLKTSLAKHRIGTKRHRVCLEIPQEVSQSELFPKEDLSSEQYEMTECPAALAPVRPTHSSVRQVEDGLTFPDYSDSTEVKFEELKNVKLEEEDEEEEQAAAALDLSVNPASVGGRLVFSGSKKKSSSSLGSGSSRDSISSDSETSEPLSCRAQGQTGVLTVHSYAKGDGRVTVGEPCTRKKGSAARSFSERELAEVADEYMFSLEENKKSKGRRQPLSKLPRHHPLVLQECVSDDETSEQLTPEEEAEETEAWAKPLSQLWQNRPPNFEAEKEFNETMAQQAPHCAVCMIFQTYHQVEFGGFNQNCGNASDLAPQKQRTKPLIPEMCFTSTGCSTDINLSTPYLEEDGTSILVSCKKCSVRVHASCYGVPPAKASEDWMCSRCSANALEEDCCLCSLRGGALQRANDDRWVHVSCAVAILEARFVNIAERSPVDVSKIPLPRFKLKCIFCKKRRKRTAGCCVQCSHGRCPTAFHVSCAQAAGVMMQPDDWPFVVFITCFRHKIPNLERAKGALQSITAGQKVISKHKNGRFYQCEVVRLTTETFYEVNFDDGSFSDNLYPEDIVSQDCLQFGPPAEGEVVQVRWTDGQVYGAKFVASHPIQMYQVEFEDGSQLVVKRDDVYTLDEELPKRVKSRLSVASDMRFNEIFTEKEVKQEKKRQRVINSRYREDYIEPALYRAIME
* marks the source's active call; other numbers are inactive results; ? = inconclusive; . = no result given; [ ] = remark or other dose. Calls come from the whole dose curve; as a rule, active = well fitted curve in the direction sought with a large enough effect; inconclusive = small, poorly fitted or top-dose-only effect, or another doubt; inactive = no such curve, though single readings can be large; an effect the other way counts as inactive or inconclusive. Potency is the fitted concentration of half-maximal effect.

SMILES	HP1b binding inh	G9a inh	BAZ2B block	Sfp inh	JMJD2A Tudor
CNC(=S)N(CCc1c(C)[nH]c2ccc(C)cc12)Cc1cc(OC)c(OC)c(OC)c1	-14%	50µM*	40µM*	1%	?
CCN(CCCNC(=O)CSc1cc(=O)n(CC)c2ccccc12)c1ccccc1	?	?	?	.	50µM*
CCCSc1nnc(CSc2nc(C)cc(C)n2)n1C	1%	-6%	0%	14%	56µM*
O=C1C(Cl)=C(N2CCOCC2)C(=O)N1c1ccc(Br)cc1	54%	45µM*	6%	1%	-20%
CC[C@H](C)[C@@H](NC(=O)O[C@@H]1C(=O)c2cc(Br)ccc2O[C@H]1c1ccc2c(c1)OCO2)C(=O)OC	.	?	-2%	13%	.
COc1ccc(/C=C/C(=O)c2cc(F)ccc2OC(=O)c2ccc(OC)c(OC)c2)cc1OC	33%	56µM*	?	0%	-28%
FC(F)(F)Sc1ccc(NC(=S)NCc2ccccc2)cc1	104%	8%[12.7 µM]	2%	22%	37%
CCCCCCC(=O)Nc1cc2nc3c(nc2cc1C)c(=O)n(C)c(=O)n3C	67%	29%[59 µM]	-1%	.	-2%
Cc1ccc(C(=O)C2=C(O)C(=O)N(Cc3ccccc3)C2c2cccnc2)o1 (stereo not given)	-10%	50µM*	-1%	-9%	50µM*
N#CC1=C2Sc3ccccc3N2CCCC1=O	30%	-5%[59 µM]	-19%	15%	-12%
CCC(C)(C)NC(=O)CCn1c(-c2ccccc2)cc(C(C)=O)c1C	6%	-22%	50µM*	-4%	-17%
O=C(C1=C(O)C(=O)N(Cc2ccco2)C1c1cccc(Cl)c1)c1ccco1 (stereo not given)	25%	54%	5%	-15%	-21%
c1ccc(-c2cccs2)nc1	0%	31%	7%	19%	-5%
O=[N+]([O-])c1cc([N+](=O)[O-])c(Oc2ccc(F)cc2F)cc1NN1CCCCC1	0%	.	?	-10%	?
O=c1oc2c3c(ccc2c2ccccc12)OCN(Cc1ccccc1Cl)C3	39%	1.3µM*	?	.	-35%
O=C(O)CN1C(=O)/C(=C\c2cccc(OCc3ccc(Cl)cc3)c2)SC1=S	-11%	40µM*	45µM*	?	?
CCN1CCN(c2ncc3c(n2)CCN(Cc2ccc(C)s2)C3)CC1	-20%	?	?	.	79µM*
COc1ccc(NS(=O)(=O)c2ccc3c(c2)[C@H]2C=CC[C@H]2[C@@H](c2ccc(C(=O)O)cc2)N3)cc1	35µM*	25µM*	40µM*	-28%	45µM*
COCCCNC(=O)c1ccc2c(=O)n(CC3CCCO3)c(=S)[nH]c2c1 (stereo not given)	10%	1%[12.7 µM]	?	-20%	20µM*
COCCNc1ncnc2ccc(-c3c(C)noc3C)cc12	.	8%[0.501 µM]	.	12%	.
COc1ccc(CNc2oc(COc3ccc(Cl)cc3)nc2C#N)cc1	?	?	?	18%	?
Cc1nn2c(-c3cccc(NC(=O)CSc4nc5ccccc5o4)c3)nnc2c2ccccc12	3%	16µM*	9%	56µM*	-28%
COc1ccc(CNC(=O)c2ccc3ccccc3n2)cc1OC	29%	27%	1%	2%	-5%
C#CCOCCOCCOCCNc1nc(N2CCN(C(=O)CCCCCCCCCCNC(=O)Cn3cc(CCCCCN)nn3)CC2)nc(N2CCN(C(=O)CCCCCCCCCCNC(=O)[C@@H](CCSC)n3cc(CCO)nn3)CC2)n1	?	10%[2.33 µM]	?	.	79µM*
CS(=O)(=O)N(CC(=O)N1CCN(c2ccccc2)CC1)Cc1ccc(Cl)cc1	4%	?	-5%	-8%	-31%
SMILES	HP1b binding inh	G9a inh	BAZ2B block	Sfp inh	JMJD2A Tudor
O=[N+]([O-])c1cc(S(=O)(=O)N2CCOCC2)ccc1NS(=O)(=O)c1ccccc1	31%	.	.	.	-10%
CC(=O)Oc1ccc(C(c2ccc(OC(C)=O)cc2)c2ccccn2)cc1	35%	-1%[59 µM]	5%	7%	-8%
COc1ccc(-c2n[nH]c3c2CN(C(=O)c2ccc(OC)c(OC)c2)CC3)cc1	7%[57 µM]	15%	-26%	17%	-18%
COc1cc2c(cc1NC(=O)COc1ccccc1OC)oc1ccccc12	43%	-8%[59 µM]	-6%	-17%	-10%
CCOC(=O)N1CCN(Cc2nc3cc(NC(=O)CC)ccc3n2C(C)C)CC1	53%	-8%[59 µM]	-22%	.	-12%
CCc1nnc(NC(=O)CC23CC4CC(CC(Br)(C4)C2)C3)s1	3%	21%	-9%	12%	-19%
NC(N)=NCCCS(=O)(=O)Nc1ccc(Nc2c3ccccc3nc3cc([N+](=O)[O-])ccc23)cc1	5%	.	.	.	-18%
NNC(=O)C1c2ccccc2Oc2ccccc21	42%	5%[0.501 µM]	-5%	6%	1%
O=C(CSc1nc2[nH]ncc2c(=O)[nH]1)NCCc1ccccc1	31%	-30%	.	17%	5%
CN(C)c1ccc(-c2nnn(CC(=O)Nc3ccccc3N3CCOCC3)n2)cc1	-18%	50µM*	?	-1%	?
CN(C)CCCN(C(=O)c1ccc(S(=O)(=O)N(C)C2CCCCC2)cc1)c1nc2ccc(Br)cc2s1	-13%	.	?	40µM*	35µM*
CCOC(=O)c1c(NC(=O)COc2ccc(Cl)cc2C)sc2c1CCCCC2	?	6.3µM*	-6%	.	-20%
COC(=O)c1ccccc1NC(=O)CCS(=O)(=O)c1ccc(Br)s1	24%	22%[59 µM]	5%	1%	11%[57.1 µM]
O=C(Oc1ccccc1/C=C\C(=O)c1cc2ccccc2o1)c1ccccc1	-1%	?	-37%	-8%	-32%
Cc1ccc(Cl)cc1N1CCN(Cc2nc3ccsc3c(=O)[nH]2)CC1	-17%	2.8µM*	-37%	3%	-25%[11.4 µM]
FC(F)Oc1ccc(NC(=S)NCc2cccnc2)cc1	24%	-1%	-16%	14%	-16%
Cc1snc(SCC(=O)c2ccc(F)cc2)c1C#N	58%	0%	25%	4%	6%[11.4 µM]
CCOC(=O)c1c(NC(=O)COC(=O)CNC(=O)c2ccco2)sc(C)c1C	-16%	-5%[59 µM]	?	15%	40µM*
Cc1ccc(Nc2c(-c3ccccc3)nc3cnccn23)cc1	36%	10%	-12%	11%	10%
CC(C)CCC1CC(CSC(=N)N)OC1=O (stereo not given)	62%	6%[59 µM]	0%	-16%	-12%[57.1 µM]
CNCCCOc1cccc(Oc2ccccc2)c1	8%	.	50µM*	-14%	1.6µM*
COc1ccc(C2=NNC(c3cc(Cl)cc4c3OCOC4)C2)c(O)c1 (stereo not given)	.	50µM*	-1%	9%	.
CC(Sc1nncs1)C(=O)NC1CCCCC1C (stereo not given)	42%	?	-2%	-10%	-15%
O=C(O)c1cc(-c2ccc(/C=C3\NC(=O)N(c4ccc(Cl)cc4)C3=O)o2)ccc1Cl	?	10µM*	45µM*	50µM*	32µM*
Cc1cccc(NC(=S)N(CCN2CCOCC2)Cc2ccccc2F)c1	31%	47%	-6%	17%	-12%
COc1ccc(-c2csc(N3CCOCC3)n2)cc1OC	-9%	10%[2.33 µM]	?	-4%	-21%
